From PubChem BioAssay
ASM inhibitor = inhibitors of human secretory acid sphingomyelinase. P17405. placental ASM, HMU-PC fluorogenic substrate, 60 min. Potency, µM (doses to about 57.5 µM), without a hit: at the highest dose activity change, negative = inhibition, usual class: inhibitors. 0.006% of 340,000 active. AID 504937; further: potency means the concentration at half of the fitted maximal effect
Target sequence (P17405 47-631 limits assumed): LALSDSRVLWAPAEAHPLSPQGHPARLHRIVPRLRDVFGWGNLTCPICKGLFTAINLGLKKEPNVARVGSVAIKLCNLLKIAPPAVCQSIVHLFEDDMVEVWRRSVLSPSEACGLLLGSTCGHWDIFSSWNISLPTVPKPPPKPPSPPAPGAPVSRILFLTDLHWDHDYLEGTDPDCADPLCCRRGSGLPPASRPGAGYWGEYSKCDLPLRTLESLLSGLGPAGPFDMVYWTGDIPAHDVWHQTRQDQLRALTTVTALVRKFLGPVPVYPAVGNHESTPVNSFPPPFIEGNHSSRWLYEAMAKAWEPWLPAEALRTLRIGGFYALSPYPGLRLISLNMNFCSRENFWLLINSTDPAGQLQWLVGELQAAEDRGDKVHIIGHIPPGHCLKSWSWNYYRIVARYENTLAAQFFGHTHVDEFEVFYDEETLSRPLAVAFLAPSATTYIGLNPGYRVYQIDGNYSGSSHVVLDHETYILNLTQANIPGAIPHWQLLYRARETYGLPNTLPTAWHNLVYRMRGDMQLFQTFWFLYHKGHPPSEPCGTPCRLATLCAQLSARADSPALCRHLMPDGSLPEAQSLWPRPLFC
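Fluorogenic HMU-PC substrate (9 uM final) is turned over by placental ASM in 60 min at 37 C after a 10 min compound preincubation. Reaction ended by alkaline stop (pH 10), with fluorescence read at 386/447 nm.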
KB-V1 MDR tox = kills drug-selected multidrug resistant KB-V1 cells; KB-V1 MDR cells viability, CellTiter-Glo, 72 h; Potency, µM (doses to about 46.1 µM), usual class: cytotoxic; 3.4% of 400,000 active; further: potency means the concentration at half of the fitted maximal effect; on the % scale 0 is the no-effect control and ±100 the full control effect; nearly all actives have a fitted effect of over 60% in size
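Cytotoxicity toward P-gp-expressing KB-V1 cells was determined as loss of CellTiter-Glo luminescence after 72 h at 37 degrees C. Compounds were tested in quantitative HTS format across a concentration range, with curves fitted to normalized data.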
Giardia kill = Giardia lamblia killing; 0.15% of 340,000 active; Giardia lamblia trophozoite viability; AID 540267; activity change, % at 7.66 µM, hits read low; in the data active means activity change below about -80%; inconclusive means between about -30% and that limit;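 further: parasites exposed to compound for two days anaerobically before the ATP read; on the % scale 0 is the no-effect control and ±100 the full control effect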
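ATP-content bioluminescence gauges trophozoite survival. Cells (100/well) receive compound and incubate anaerobically for 48 hrs at 37 deg C; detection reagent follows for 15-30 min at room temperature.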
KB-3-1 cytotox = kills parental KB-3-1 adenocarcinoma cells. Potency, µM (doses to about 46.1 µM), hits mostly cytotoxic. 1.4% of 400,000 active. KB-3-1 viability, CellTiter-Glo ATP luminescence, 72 h; further: potency means the concentration at half of the fitted maximal effect; on the % scale 0 is the no-effect control and ±100 the full control effect; nearly all actives have a fitted effect of over 60% in size
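Screening of KB-3-1 cells (DMEM, 10% FBS, phenol-red free) ran from lowest to highest compound concentration; after 72 h at 37 °C viability was read luminescently and curves fitted.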
SW480 rereplic = DNA re-replication induction in SW480 cells; SW480 DNA re-replication, Hoechst DNA content imaging, 48 h; Potency, µM (series often up to 46.1 µM), for inactives: top-dose re-replication activation, usual class: activators; 1.8% of 340,000 active; further: potency means the concentration at half of the fitted maximal effect; % of control where 0% means no effect; nearly all actives have a fitted effect of over 55% in size
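Per well, 250 cells were exposed to pinned compound for 48 hr. Nuclear DNA was visualised with Hoechst (40 min, 37 C) and total object intensity recorded by fluorescence scanning.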
MCF10A rereplic = DNA re-replication induction in MCF 10a cells. MCF 10A DNA re-replication, Hoechst nuclear intensity, 48 h. Potency, µM (highest dose often 46.1 µM), without a hit: top-dose activity, positive = re-replication, hits mostly activators. 2.9% of 350,000 active; further: potency means the concentration at half of the fitted maximal effect; % of control where 0% means no effect; nearly all actives have a fitted effect of over 50% in size
An asterisk follows results filed as active; [ ] = remark or other dose. Only some compounds are listed: those with a hit (about 6.9% of all), similar ones and a draw of the others. Unless noted, the call rests on the fitted dose curve; in most records, active means well fitted curve in the direction sought with a large enough effect; inconclusive means small, poorly fitted or top-dose-only effect, or another doubt; inactive means no such curve, though single readings can be large; an effect the other way counts as inactive or inconclusive.

Screening CC(C)C(Cl)=NOC(=O)Nc1ccc(S(N)(=O)=O)cc1 returned ASM inhibitor 1%, KB-V1 MDR tox inactive, Giardia kill 12, KB-3-1 cytotox inactive, SW480 rereplic inconclusive and MCF10A rereplic 2.9µM*.
Screening Cn1ncc2c(N3CCC(Cc4ccccc4)CC3)ncnc21 returned ASM inhibitor -1%, KB-V1 MDR tox 4.6µM*, Giardia kill 6, KB-3-1 cytotox inconclusive, SW480 rereplic 3% and MCF10A rereplic -10%.
Screening CC(C)(C)c1ccc(C(=O)N2CCC2(C)C(=O)Nc2ccc3[nH]ncc3c2)cc1 (configuration not stated) returned KB-V1 MDR tox inactive and KB-3-1 cytotox inactive.
Screening COc1cc(N/N=C(\C)c2ccc(N)cc2)nc(-c2ccccc2)n1 returned ASM inhibitor -5%, KB-V1 MDR tox inactive, Giardia kill 15, KB-3-1 cytotox inactive, SW480 rereplic 3% and MCF10A rereplic 18µM*.
`O=C(NCc1cccc(F)c1)c1ccc2nc(CCc3ccccc3)oc2c1` gave KB-V1 MDR tox inactive and KB-3-1 cytotox inactive.
For O=C1CN(C(=O)COc2ccc(Cl)cc2)C(c2ccccc2)c2cc(Br)ccc2N1 (configuration not stated) the results were KB-V1 MDR tox inactive and KB-3-1 cytotox inactive.
CN1CCC(Nc2ncc3ncnc(Nc4ccc(F)c(Cl)c4)c3n2)CC1 was read as SW480 rereplic 13µM* and MCF10A rereplic 3.3µM*.
For Cc1ccc(NC(=O)c2cc(C(C)(C)C)nn2Cc2ccccc2)cc1 the results were ASM inhibitor -11%, KB-V1 MDR tox inconclusive, Giardia kill 4, KB-3-1 cytotox inconclusive, SW480 rereplic -4%[9.22 µM] and MCF10A rereplic inconclusive.
Screening CC(=O)NC1=CC(=O)c2nonc2C1=O returned KB-V1 MDR tox inactive, Giardia kill 3 and KB-3-1 cytotox 5.2µM*.
Cc1ccccc1C(=O)Nc1nnc(CC(=O)N/N=C/c2ccco2)s1 was read as ASM inhibitor 5%, KB-V1 MDR tox inactive, Giardia kill 1, KB-3-1 cytotox inactive, SW480 rereplic 2% and MCF10A rereplic -2%.
`O=C(CS(=O)c1ccccc1[N+](=O)[O-])Oc1ccc(Br)cc1` (configuration not stated) gave ASM inhibitor -1%, KB-V1 MDR tox inactive, Giardia kill -18, KB-3-1 cytotox inactive, SW480 rereplic -1% and MCF10A rereplic -1%.
For CS(=O)(=O)N(CC(=O)Nc1ccc(S(=O)(=O)N2CCOCC2)cc1)c1cccc(F)c1 the results were ASM inhibitor -7%, KB-V1 MDR tox inactive, Giardia kill 6, KB-3-1 cytotox inactive, SW480 rereplic 23µM* and MCF10A rereplic inconclusive.
For CNC(=O)C(=O)Nc1cc2c3c(c1)CCN3C(=O)CC2 the results were ASM inhibitor -1%, KB-V1 MDR tox inactive, Giardia kill -11, KB-3-1 cytotox inactive, SW480 rereplic 10% and MCF10A rereplic -2%.
Screening O=C(c1ccccc1)c1ccc(N2CCOCC2)c(F)c1 returned ASM inhibitor 5%, KB-V1 MDR tox 21µM*, Giardia kill 0, KB-3-1 cytotox inactive, SW480 rereplic -2% and MCF10A rereplic -6%.
`Cc1ccc(NC(=S)N/N=C/c2c(C)[nH]c3ccccc23)cc1` gave ASM inhibitor -23%, KB-V1 MDR tox inactive, Giardia kill -2, KB-3-1 cytotox inactive, SW480 rereplic inconclusive and MCF10A rereplic 18µM*.
CC(=O)Nc1ccccc1NS(=O)(=O)c1ccc(Cl)cc1 was read as ASM inhibitor 0%, KB-V1 MDR tox 13µM*, Giardia kill -4, KB-3-1 cytotox inconclusive, SW480 rereplic inconclusive and MCF10A rereplic 26%.
`Cc1ccc2nc(N(CCCN(C)C)C(=O)c3ccc4c(c3)CCCC4)sc2c1` gave ASM inhibitor -12%, KB-V1 MDR tox 4.1µM*, Giardia kill -15, KB-3-1 cytotox inconclusive, SW480 rereplic inconclusive and MCF10A rereplic inconclusive.
For CC(=O)NC(Cc1cccc(F)c1)C(=O)NC1CCN(c2ncccc2[N+](=O)[O-])CC1 (configuration not stated) the results were ASM inhibitor -3%, KB-V1 MDR tox inactive, Giardia kill inconclusive, KB-3-1 cytotox inactive, SW480 rereplic -9% and MCF10A rereplic 2%.
Screening CS(=O)(=O)c1ccc([C@H](O)[C@H](CO)NC(=O)C(Cl)Cl)cc1 returned SW480 rereplic -4%[20.6 µM] and MCF10A rereplic 2%[20.6 µM].
Screening CCOCc1nnc(NC(=O)C2CC(=O)N(C3CCCC3)C2)s1 (configuration not stated) returned ASM inhibitor -4%, KB-V1 MDR tox inactive, Giardia kill -15, KB-3-1 cytotox inactive, SW480 rereplic -7% and MCF10A rereplic -5%.
`CCC(=O)Nc1nnc(SCC(=O)Nc2ccc3c(c2)OCCO3)s1` gave ASM inhibitor 1%, KB-V1 MDR tox inactive, Giardia kill 3, KB-3-1 cytotox inconclusive, SW480 rereplic -20% and MCF10A rereplic inconclusive.
`Cc1ccc2nc(NCc3ccccc3)c3nncn3c2c1` gave KB-V1 MDR tox inconclusive and KB-3-1 cytotox inactive.
COc1cc2c(cc1OC)C(c1ccc(Br)cc1)CC(=O)N2 (configuration not stated) was read as ASM inhibitor -7%, KB-V1 MDR tox inactive, Giardia kill -1, KB-3-1 cytotox inactive, SW480 rereplic inconclusive and MCF10A rereplic 0.65µM*.
For CC1=C(C(=O)Nc2ccc(C)cc2C)C(c2cccs2)n2nc(SCc3ccccc3Cl)nc2N1 (configuration not stated) the results were KB-V1 MDR tox inactive and KB-3-1 cytotox inactive.
`CC1=NN(C(=O)c2ccc(Cn3nc(C)cc3C)o2)C(O)(C(F)(F)F)C1` (configuration not stated) gave ASM inhibitor 0%, KB-V1 MDR tox inactive, Giardia kill -4, KB-3-1 cytotox inactive, SW480 rereplic 3.7µM* and MCF10A rereplic 2.3µM*.
CCn1c(=O)cc(OCC(=O)NCc2ccc(C)o2)c2ccccc21 was read as ASM inhibitor 0%, KB-V1 MDR tox 18µM*, Giardia kill -5, KB-3-1 cytotox inactive, SW480 rereplic 1% and MCF10A rereplic inconclusive.
Cc1ccc(S(=O)(=O)N2CCOCC2)cc1NC(=O)CSc1nnc(NC2CC2)s1 was read as ASM inhibitor 3%, KB-V1 MDR tox inactive, Giardia kill -3, KB-3-1 cytotox inactive, SW480 rereplic -19% and MCF10A rereplic -5%.
